Compound activity: PubChem BioAssay, National Center for Advancing Translational Sciences (NCATS)
HCMV antiviral: qHTS Assay for inhibitors of the human cytomegalovirus (HCMV) | actives 4.5% (n = 410,000) | activity change, negative = inhibition, % at 57.5 µM | HFF cells, HCMV-luciferase reporter, 72 h; active compounds read low; in the data active = activity change below about -60%; inconclusive = no clear call, values can overlap the other calls; inactive = above about -39%
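Luciferase read-out from HCMV-luciferase-infected HFFs (MOI 1 PFU/cell) 72 h post infection at 37C; compounds added after 16 h cell attachment; activity normalized between buffer-only basal and Salinomycin (10uM) inhibitor controls.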
LASV entry inh: qHTS for Inhibitors of binding or entry into cells for Lassa Virus; Lassa virus pseudotype entry inhibition, cell reporter; Potency, µM (top dose mostly 37.9 µM), actives largely listed as inhibitors; actives 1.2% (n = 300,000); calls by dose curve; tested in HEK293 cells; note: nearly all actives have a fitted effect of over 50% in size
FMDV antiviral: High Throughput Screening for Foot and Mouth Disease Virus Antivirals; FMDV antiviral cell-based qHTS; Potency, µM (highest dose often 57.9 µM), usual class: inhibitors; actives 1.2% (n = 410,000); AID 1159524, 2015; calls by dose curve; tested in HEK293T cells; note: read-out not given here; nearly all actives have a fitted effect of over 45% in size
MARV entry inh: qHTS for inhibitors of binding or entry into cells for Marburg Virus; AID 540276, 2011; Marburg virus pseudotyped entry inhibition, cell reporter; actives 1.8% (n = 300,000); Potency, µM (series often up to 37.8 µM), actives largely listed as inhibitors; calls by dose curve; tested in HEK293 cells
Of the large screens only hits and unclear results are named; the others gave an inactive call. An excerpt weighted towards active compounds, which were near 6.2% of everything screened.

O=C(Cn1cncn1)N/N=C/c1cc([N+](=O)[O-])ccc1O	none (no result: LASV entry inh, MARV entry inh)
CO/N=C\CC(=O)Nc1ccc(Oc2ccccc2)cc1	HCMV antiviral -70, LASV entry inh inconclusive, MARV entry inh inconclusive
CCOC(=O)COc1ccccc1C1C(C(=O)OC)=C(C)NC2=C1C(=O)c1ccccc12 (stereo not given)	MARV entry inh inconclusive
O=C1C(Cl)=C(N2CCC(C(=O)O)CC2)C(=O)c2ccccc21	FMDV antiviral 35µM (no result: HCMV antiviral, LASV entry inh, MARV entry inh)
Cc1ccc(CS(=O)(=O)c2ccc(C(=O)N3CCCCC3)cc2[N+](=O)[O-])cc1	FMDV antiviral inconclusive, MARV entry inh inconclusive
COc1ccc(S(=O)(=O)N(CC(=O)N2CCC(C)CC2)c2ccc(C)cc2)cc1	LASV entry inh 7.08µM
Cc1c(Cl)cccc1-c1ccc(C(=O)Nc2ccc(F)cc2)o1	none (no result: MARV entry inh)
CCOC(=O)c1c(-c2ccc(C)cc2)csc1NC(=S)NC(=O)c1ccccc1	HCMV antiviral inconclusive, LASV entry inh 2.1µM, FMDV antiviral inconclusive, MARV entry inh 1.8µM
COc1cc(OC)c(NC(=O)Nc2nnc(N(C)C3CCCCC3)s2)cc1Cl	none
CCOC1=C2[C@@H](CN(S(=O)(=O)c3ccc(C)cc3)[C@H]2c2ccccc2F)[C@H]2C(=O)NC(=O)[C@H]2C1	none (no result: LASV entry inh, MARV entry inh)
Cc1nn2c(N3CCN(C(=O)c4ccco4)CC3)cc(C(C)(C)C)nc2c1-c1ccccc1	HCMV antiviral -64, FMDV antiviral 14µM
CCn1c(C(=O)NCc2cc(Br)ccc2OC)cc2oc3ccccc3c21	HCMV antiviral inconclusive, MARV entry inh 2.82µM (no result: LASV entry inh)
COc1ccccc1-c1ccnc(-n2ncc(C(=O)NC(C)(C)CO)c2C2CC2)n1	none (no result: HCMV antiviral, LASV entry inh, MARV entry inh)
COc1ccc(Nc2nc(N)nc(CSc3nc4ccccc4s3)n2)cc1	LASV entry inh inconclusive, FMDV antiviral inconclusive
C=CCNC(=O)CN1C(=O)CSc2ccc(S(=O)(=O)N3CCOCC3)cc21	none (no result: LASV entry inh, MARV entry inh)
CCc1ccc(C(O)(CC)C(CN2CCOCC2)c2ccccc2)cc1 (stereo not given)	HCMV antiviral -63, FMDV antiviral inconclusive, MARV entry inh inconclusive
CCC(=O)N1CCc2cc(S(=O)(=O)NCCC(=O)Nc3ccc(OC)c(OC)c3)ccc21	none
O=C(NC1CCN(Cc2ccccc2)CC1)c1cccc(S(=O)(=O)Nc2ccc(F)cc2)c1	HCMV antiviral -77.0 (no result: LASV entry inh, MARV entry inh)
CN1C(c2ccccc2)CC(C)(O)CC1c1ccccc1 (stereo not given)	none (no result: LASV entry inh, FMDV antiviral, MARV entry inh)
CC(=O)NC(c1ccccc1)c1nc(-c2cccnc2)cs1 (stereo not given)	none (no result: LASV entry inh, MARV entry inh)
COc1ccc(CCCc2nnc(SCC(=O)Nc3ccc(C)cc3C)o2)cc1	none
CCc1nc2ccccc2c(C(=O)OCC(=O)Nc2ccc(NC(C)=O)cc2)c1C	HCMV antiviral inconclusive, FMDV antiviral 32µM (no result: LASV entry inh, MARV entry inh)
O=C(NCc1ccco1)c1ccccc1NS(=O)(=O)c1ccc(Cl)s1	none
Cc1ccc(C(=O)NCCc2nnc3n2CCN(Cc2cc(C)cc(C)c2)CC3)cc1	none (no result: HCMV antiviral, LASV entry inh, MARV entry inh)
CSc1n[nH]c(-c2cccs2)n1	none (no result: LASV entry inh, FMDV antiviral, MARV entry inh)
COc1ccc(C(=O)Nn2c(SCC(=O)c3ccc(Cl)cc3)nc3ccccc3c2=O)cc1	LASV entry inh inconclusive, MARV entry inh inconclusive
Cc1ccc(-n2c(SCC(=O)NCc3ccco3)nc3sc4c(c3c2=O)CC(C)(C)SC4)cc1	LASV entry inh inconclusive
Cc1ccc(CS(=O)(=O)c2ccc(C(=O)N3CCN(c4ccccn4)CC3)cc2[N+](=O)[O-])cc1	HCMV antiviral -91, FMDV antiviral 16µM, MARV entry inh inconclusive
Cc1nn(C)c(C)c1S(=O)(=O)N1CCC(C(=O)NCCC2=CCCCC2)CC1	HCMV antiviral inconclusive (no result: LASV entry inh)
CCN(Cc1nc2ccccc2c(=O)[nH]1)C(=O)c1cccc(OCc2c(C)noc2C)c1	HCMV antiviral -99.6, LASV entry inh inconclusive, FMDV antiviral inconclusive, MARV entry inh inconclusive
N#C/C(=C/c1cn(-c2ccccc2)nc1-c1cccc(OCc2ccccc2)c1)C(=O)NCCCn1ccnc1	LASV entry inh inconclusive, MARV entry inh 11µM
Cc1nn(S(=O)(=O)c2cccs2)c(C)c1Sc1ccc([N+](=O)[O-])cc1	HCMV antiviral -83.9, LASV entry inh inconclusive, FMDV antiviral 14.1µM
CCOc1ccc(-c2csc3ncnc(Nc4cccc(O)c4)c23)cc1	FMDV antiviral inconclusive, MARV entry inh inconclusive
Cc1nc2c(c(C)nn2-c2ccccc2)c(C)c1CCC(=O)Nc1ccc(CN2CCCC2)cc1	HCMV antiviral -64, LASV entry inh inconclusive, MARV entry inh 10µM
CCOC(=O)Cn1nc(C)c(NC(=O)COc2ccc(C)c(C)c2)c1C	HCMV antiviral -61
Cc1nc2cc(C(=O)OCC(=O)N(CC(C)C)C3CCS(=O)(=O)C3)ccc2n1-c1ccccc1 (stereo not given)	HCMV antiviral -96, MARV entry inh inconclusive
CCC(C)(C)n1nnnc1C(c1cccc(C#N)c1)N1CCN(c2cc(C)ccc2C)CC1 (stereo not given)	LASV entry inh inconclusive, MARV entry inh 2.91µM
O=C(Cc1cccs1)Nc1nc2c(ccc3ccccc32)s1	LASV entry inh 7.94µM, MARV entry inh inconclusive
CCc1ccc(CNC(=O)C2COc3ccccc3C2)cc1 (stereo not given)	none (no result: MARV entry inh)
O=C(C[C@@H](c1ccco1)S(=O)(=O)c1ccccc1)c1ccc(F)cc1	none (no result: HCMV antiviral, LASV entry inh, FMDV antiviral)
Nc1c(C(=O)OCC2CCCO2)c2nc3ccccc3nc2n1-c1ccc2c(c1)OCCO2 (stereo not given)	HCMV antiviral -66
Nc1nc2c(ncn2COC(CO)CO)c(=O)[nH]1	HCMV antiviral -80.5, MARV entry inh inconclusive
CCC(C)n1c(C)nc2c(c1=O)c1nc3ccccc3nc1n2-c1ccc2c(c1)OCCO2 (stereo not given)	none (no result: HCMV antiviral, LASV entry inh, FMDV antiviral)
Cc1ccc(C)c(Cn2c(-c3cccs3)nc3ccccc32)c1	none
COc1ccc(OC)c(CCNC(=O)c2csc3c2CCCCC3)c1	HCMV antiviral -62.3, MARV entry inh inconclusive (no result: LASV entry inh)
O=C(c1ccc(S(=O)(=O)Cc2ccccc2F)c([N+](=O)[O-])c1)N1CCCC1	FMDV antiviral inconclusive, MARV entry inh inconclusive
O=c1c2ccccc2sn1-c1ccccc1	HCMV antiviral -83, LASV entry inh inconclusive, FMDV antiviral inconclusive, MARV entry inh inconclusive
C[C@H]1CC[C@]2(NC1)O[C@H]1C[C@H]3[C@@H]4CC[C@H]5C[C@@H](O[C@@H]6O[C@H](CO)[C@H](O[C@@H]7O[C@H](CO)[C@@H](O)[C@H](O[C@@H]8OC[C@@H](O)[C@H](O)[C@H]8O)[C@H]7O[C@@H]7O[C@H](CO)[C@@H](O)[C@H](O)[C@H]7O)[C@H](O)[C@H]6O)CC[C@]5(C)[C@H]4CC[C@]3(C)[C@H]1[C@@H]2C	FMDV antiviral 25.1µM (no result: HCMV antiviral, LASV entry inh, MARV entry inh)
COc1ccc(C2C(C(=O)Nc3ccccn3)=C(C)Nc3ncnn32)c(OC)c1 (stereo not given)	HCMV antiviral -64 (no result: LASV entry inh)
COc1cccc(NC(=O)CN2C(=O)CSc3ccc(S(=O)(=O)N4CCCC4)cc32)c1	none (no result: MARV entry inh)
Nc1ccc(N2CCCCC2)c2nonc12	HCMV antiviral -67 (no result: LASV entry inh, MARV entry inh)
O=[N+]([O-])c1ccc(Sc2ccccn2)nc1	none
Cc1cccc(CNC(=O)CCn2c(=O)c3cccn3c3ccc(F)cc32)c1	HCMV antiviral -85 (no result: MARV entry inh)
CCc1noc(-c2ccc(N(C)Cc3ccc(OC)cc3)c([N+](=O)[O-])c2)n1	none
ClC1=C(Cl)[C@]2(Cl)[C@@H]3[C@H]4C[C@H]([C@@H]5O[C@H]45)[C@@H]3[C@@]1(Cl)C2(Cl)Cl	none (no result: HCMV antiviral, LASV entry inh, MARV entry inh)
